# About 5,100 (32%) of roughly 16,000 compounds were called active. Inconclusive results (about 25%) are left out. The list shows a part of the results. Some compounds were tested as several samples or in several runs, with calls that do not always agree. Unmarked numbers belong to inactive results. The call rests on the fitted dose curve; in most records, active means well fitted curve in the direction sought with a large enough effect; inconclusive means small, poorly fitted or top-dose-only effect, or effect the other way; inactive means no such curve, though single readings can be large or run the other way.
# Biological target: Cytochrome P450 3A4 (Homo sapiens) (UniProt P08684)
# Sequence (P08684 whole entry, looked up): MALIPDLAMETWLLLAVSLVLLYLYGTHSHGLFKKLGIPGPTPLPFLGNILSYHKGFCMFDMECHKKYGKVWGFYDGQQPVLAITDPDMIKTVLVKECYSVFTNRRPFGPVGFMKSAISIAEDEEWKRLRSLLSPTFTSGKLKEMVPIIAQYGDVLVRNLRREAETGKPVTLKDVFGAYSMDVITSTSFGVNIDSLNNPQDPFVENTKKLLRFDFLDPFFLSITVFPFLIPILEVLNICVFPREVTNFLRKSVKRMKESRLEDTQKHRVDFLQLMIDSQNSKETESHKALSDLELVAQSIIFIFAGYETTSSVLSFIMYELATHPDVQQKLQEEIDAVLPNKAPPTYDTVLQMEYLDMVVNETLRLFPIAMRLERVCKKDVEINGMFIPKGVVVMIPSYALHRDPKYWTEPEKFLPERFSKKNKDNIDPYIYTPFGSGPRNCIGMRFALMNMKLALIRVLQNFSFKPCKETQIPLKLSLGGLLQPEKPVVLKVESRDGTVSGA
# Assay: Cytochrome panel assay with activity outcomes
# Conditions: recombinant CYP, pro-luciferin dealkylation, luminescence, p450-cyp3a4; series mostly up to 57.1 µM
# On the % scale 0 is the no-effect control and ±100 the full control effect.
Compound,AC50,"activity, negative = inhibition"
Cc1ccccc1OC/C(O)=C(\C#N)c1nc2ccccc2[nH]1,inactive,–
COC(=O)[C@@]1(Cc2ccccc2)[C@@H]2C(=CC(=O)[C@H]2CC(=O)C(=O)N(C)C)CN1C(=O)c1ccccc1,7.94 µM (active),–
C#CCSc1nnc(-c2cc3c(C(F)(F)F)nn(C)c3s2)n1C,7.94 µM (active),–
O=C(O)c1ccc(NS(=O)(=O)Cc2ccccc2)cc1,–,-11.2% [at 11.4 µM]
O=C(CN1CCN(S(=O)(=O)c2ccccc2)CC1)NC(=O)NCc1ccccc1,inactive,–
COc1nc(C)nc(Cl)c1NC1=NCCN1,inactive,–
N=c1sccn1CC(=O)Nc1cccc(Oc2ccccc2)c1,–,-7.61% [at 11.4 µM]
CC[C@H]1CN(C)[C@H]2Cc3c([nH]c4ccccc34)C(=O)C[C@H]1[C@H]2C(=O)OC,–,-21.4% [at 11.4 µM]
CCCCCCCCCCCC1=C(O)C(=O)C=C(O)C1=O,inactive,–
CC(=O)Nc1ccc(NCN2C(=O)C3C4CCC(C4)C3C2=O)cc1 (centres undefined),inactive,–
COCCn1c(=O)c(-c2cccs2)nc2cncnc21,15.8 µM (active),–
Nc1nccc(Nc2ccc(S(N)(=O)=O)cc2)n1,–,-5.22% [at 11.4 µM]
Cc1ccc(-n2c(SCC(=O)NCc3ccco3)nc3sc4c(c3c2=O)CC(C)(C)SC4)cc1,2 µM (active),–
Cc1ccc(S(=O)(=O)N[C@H]2COC(=O)C/C=C\[C@@H](C)COC(=O)C/C=C\[C@@H]2C)cc1,3.16 µM (active),-13.2% [at 11.4 µM]
C[C@@H](O)[C@H]1C(=O)N2C(C(=O)O)=C(S[C@@H]3CN[C@H](C(=O)N(C)C)C3)[C@H](C)[C@H]12,–,-19.2% [at 25.6 µM]
CO[C@@H]1COC(=O)CC=C[C@@H](C)[C@@H]2C=C[C@@H](O)[C@@H](COC(=O)C/C=C\[C@H]1C)O2,–,-26.7% [at 11.4 µM]
C=CC1=C(C(=O)O)N2C(=O)[C@@H](NC(=O)/C(=N\OCC(=O)O)c3csc(N)n3)[C@@H]2SC1,–,-9.56% [at 25.6 µM]
CCOC(=O)N/N=C1/C[C@@H](O)[C@@H](O)[C@@H]2[C@@H]3C(=O)N(C4CCCCC4)C(=O)[C@H]3CC[C@@H]12,–,-20.8% [at 11.4 µM]
COc1cccc(Nc2ncc3nc(C)c(=O)n(CCc4ccccc4)c3n2)c1,7.94 µM (active),–
CC/C(=N/Nc1ccccc1)c1cnnc(SC)n1,25.1 µM (active),–
Cc1ccc(S(=O)(=O)N[C@H]2COC(=O)[C@@H](Cc3ccccc3)NC(=O)[C@@H](C)COC(=O)C/C=C\[C@@H]2C)cc1,3.98 µM (active),-7.89% [at 11.4 µM]
NCCNCC1CCNCC1,–,-29.4% [at 11.4 µM]

Compound,AC50,"activity, negative = inhibition"
Cc1ccc(N2CCN(CCC(=O)O)CC2)cc1,–,-4.63% [at 11.4 µM]
CO/N=C(\C(=O)N[C@@H]1C(=O)N2C(C(=O)O)=C(COC(N)=O)CS[C@@H]12)c1ccco1,inactive,–
Clc1ccc(Sc2ccc(/C=N/n3cnnc3)o2)cc1,1.12 µM (active),–
COc1ccc(N(CC(=O)NN=C2CCCC2)S(=O)(=O)c2ccccc2)cc1,2.82 µM (active),–
CCOC(=O)CSC1=C(C#N)C(c2sccc2C)C(C(C)=O)=C(C)N1 (centres undefined),–,19% [at 2.29 µM]
COc1ccc(CCN=CC2=C(O)CC(C)(C)CC2=O)cc1,14.1 µM (active),–
Cc1ccc(-n2c(-c3cc(C)n(C)n3)n[nH]c2=S)cc1,14.1 µM (active),–
CCCCOc1ccc(OC(=O)c2cccnc2)cc1,inactive,–
CCN(CC)c1ccc(N2C(=O)/C(=C/c3cccnc3)SC2=S)cc1,5.62 µM (active),–
CCN(CC)C(=O)c1sc2[nH]c(=S)n(-c3ccccc3)c(=O)c2c1C,inactive,–
CCOC(=O)N/N=C1/C[C@@H](O)[C@@H](O)[C@@H]2[C@@H]3C(=O)N(C(C)(C)C)C(=O)[C@H]3CC[C@H]12,–,-10.6% [at 11.4 µM]
O=C(O)[C@H](CCc1ccccn1)c1ccccc1,–,0.483% [at 11.4 µM]
C=CCn1c(-c2cccn(Cc3ccccc3)c2=O)n[nH]c1=S,12.6 µM (active),–
CCOC(=O)CCN1C(=O)[C@H]2[C@H]3[C@H](O)[C@H](O)C/C(=N/OC/C=C(\C)CCC=C(C)C)[C@@H]3CC[C@@H]2C1=O,–,-25.9% [at 11.4 µM]
COc1cccc(Cn2c(=O)c(-c3ccccc3)nc3cnc(OC)nc32)c1,7.94 µM (active),–
COc1ccc(C(=O)Nc2cc(C(C)=O)c(/C=C/N(C)C)oc2=O)cc1,inactive,–
O=C(O)C[n+]1ccccc1,–,-14.8% [at 11.4 µM]
O=C(CCn1nc(-c2ccc(Cl)cc2)c2ccccc2c1=O)NCCN1CCOCC1,7.08 µM (active),–
Cc1ccc(S(=O)(=O)N[C@H]2COC(=O)CC=C[C@@H](C)[C@H]3C=C[C@H](O)[C@@H](COC(=O)CC=C[C@H]2C)O3)cc1,3.16 µM (active),-9.33% [at 11.4 µM]
Cn1c(CCN2CCCCC2)nc2cc([N+](=O)[O-])ccc21,inactive,–
CC(=O)Nc1nnc(CCN2CCCCC2)s1,inactive,–
Nc1nc(N)c2[nH]cnc2n1 (tested in a mixture with another compound),–,-3.42% [at 11.4 µM]

Compound,AC50,"activity, negative = inhibition"
Cc1cccc(CNc2cc(-c3cccc(C#N)c3)ncn2)c1,7.94 µM (active),–
COC(=O)\C(C(C)=O)=C(/C=C/C=C/C=C/N(C)C)N(C)C,–,1.83% [at 2.29 µM]
Cc1nn(Cc2c(F)c(F)c(F)c(F)c2F)c(C)c1NC(=O)c1cccc(COc2ccccc2Cl)c1,3.98 µM (active),–
NC(=O)c1ccc(-c2ncc(-c3ccccc3)o2)cc1,inactive,–
CS(=O)(=O)N(Cc1cc2ccccc2[nH]c1=O)C1CCCCC1,2.24 µM (active),–
O=C(O)CC[C@@H](C(=O)O)N1C(=O)[C@@H]2[C@@H]3CC[C@H](C3)[C@@H]2C1=O,–,-4.14% [at 11.4 µM]
NCCOB(c1ccccc1)c1ccccc1,12.6 µM (active),–
C[C@@H]1/C=C\CC(=O)OC[C@H](C)C(=O)N[C@@H](C)C(=O)OC1,–,-13.1% [at 11.4 µM]
CCc1n[nH]c(=S)n1/N=C/c1ccc2c(c1)OCO2,14.1 µM (active),–
Cc1ccc(C(=O)Nc2cc(Cl)ccc2OC(=O)c2ccc(C)cc2)cc1,–,-3.15% [at 2.29 µM]
CCCC[C@@H]1C[C@H]1C(NC(=O)c1ccco1)c1ccc(Cl)cc1 (some centres undefined),7.94 µM (active),–
O=C(Oc1ccc2ccccc2c1Br)N1CCCCCC1,14.1 µM (active),–
CCN1C(=O)[C@H]2[C@H]3[C@H](O)[C@H](O)C/C(=N/O[C@@H]4O[C@H](COC(C)=O)[C@@H](OC(C)=O)[C@H](OC(C)=O)[C@H]4OC(C)=O)[C@@H]3CC[C@@H]2C1=O,–,-5.68% [at 11.4 µM]
Cc1cc2ccccc2n1CCNC(=O)c1ccccc1,3.98 µM (active),–
NCC[C@H](O)C(=O)N[C@H]1C[C@@H](N)[C@@H](O[C@H]2O[C@@H](CN)[C@@H](O)[C@@H](O)[C@@H]2O)[C@@H](O)[C@@H]1O[C@H]1O[C@@H](CO)[C@@H](O)[C@@H](N)[C@@H]1O,–,-8.79% [at 25.6 µM]
O=S(=O)(c1ccccc1)N1CCC2(CCN(Cc3nccs3)CC2)CC1,inactive,–
C=CCNC(=O)c1ccc2nc(-c3ccccc3)c(-c3ccccc3)nc2c1,7.08 µM (active),–
Cc1ccc(NC(=O)CCC(=O)c2ccc(F)cc2)cc1Cl,12.6 µM (active),–
COc1ccc(C2N=C(N)N=C(N)N2c2ccccc2OC)cc1OC (centres undefined),–,-8.43% [at 2.29 µM]
O=c1ncn(-c2ccccc2F)c2ncccc12,–,14.6% [at 2.29 µM]
Cc1cccc(CNc2ncnc3ccc(-c4cccc(C#N)c4)cc23)c1,inactive,–
CN(C)CCCNC(=O)CCc1nc2ccccc2c(=O)[nH]1,inactive,–

# From PubChem BioAssay AID1851 (National Center for Advancing Translational Sciences (NCATS), 2009)
